Measured values published in PubChem BioAssay (NCI).
The panel holds about 83,000 compounds, 20% with a hit somewhere; the sample as a whole holds those more often.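 Growth was measured after 48 h exposure to one concentration of compound in 96-well plates. Values under 10 count as active.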 The source made the active and inactive calls.

Key:
Assay in all cases: NCI-60 one-dose screen, 48 h (100 = growth as untreated, 0 = no growth, -100 = all killed)
Conditions in all cases: 10 µM unless noted
[1] = tested on: SK-MEL-2 melanoma
[2] = tested on: EKVX NSCLC
[3] = tested on: SN12C renal
[4] = tested on: UO-31 renal
[5] = tested on: TK-10 renal
[6] = tested on: ACHN renal
[7] = tested on: CAKI-1 renal
[8] = tested on: CCRF-CEM leukemia
[9] = tested on: MOLT-4 leukemia
[10] = tested on: SR leukemia
[11] = tested on: RPMI-8226 leukemia
[12] = tested on: OVCAR-8 ovarian
[13] = tested on: OVCAR-5 ovarian
[14] = tested on: OVCAR-4 ovarian
[15] = tested on: SK-OV-3 ovarian
[16] = tested on: IGROV1 ovarian
[17] = tested on: OVCAR-3 ovarian
[18] = tested on: HS 578T breast
[19] = tested on: NCI/ADR-RES ovarian

Measured: growth

Clc1ccc2c(c1)c(-c1ccccc1)nc1nncn12
inactive: [1] 102% | [2] 109% | [3] 104% | [4] 90.8% | [5] 114% | [6] 117% | [7] 105% | [8] 101% | [9] 96.7% | [10] 83.8% | [11] 103% | [12] 106% | [13] 115% | [14] 121% | [15] 107% | [16] 109% | [17] 110% | [18] 106% | [19] 101%

C#CC(=O)Nc1cccc(Nc2nc3c(c(NCc4ccccc4)n2)CCCC3)c1
active: [1] -69.1% | [2] -62.3% | [3] -30.7% | [4] -91.6% | [5] -97.2% | [6] -93.5% | [7] -85.4% | [8] -8.54% | [9] -24.9% | [10] -27% | [11] -23.7% | [12] -89.6% | [13] -45% | [14] -95.3% | [15] -98.5% | [16] -42.6% | [17] -82.9% | [18] -5.41% | [19] 5.07%

COc1cc(Nc2cc(O)c3c(=O)cc(-c4ccccc4)oc3c2)cc(OC)c1
inactive: [1] 13.2% | [2] 38.2% | [3] 44.3% | [4] 40.3% | [5] 44% | [6] 48.3% | [7] 47.2% | [8] 10.8% | [9] 24.6% | [10] 17.3% | [11] 17.1% | [12] 26.1% | [13] 45.5% | [14] 59.3% | [15] 35.9% | [16] 42.1% | [18] 12.4% | [19] 22.2%
active: [17] 0.368%

CCCCCCCCOc1ccc(/C=N/Nc2cc(C)nc3ccc(Cl)cc23)cc1
active: [3] -82.4% | [5] -35.7% | [6] -1.15% | [8] 2.23% | [9] -14.1% | [10] -23.3% | [11] -3.13% | [12] -34.3% | [14] -69.7% | [16] -84.6% | [17] -93.1% | [19] -22%
inactive: [1] 95.6% | [2] 55.7% | [4] 79.2% | [7] 41.6% | [13] 27.1% | [15] 90.3% | [18] 46.9%

Cc1cccc(Oc2ccc(Nc3ncnc4ccc(NC(=O)CNCCO)cc34)cc2Cl)c1
active: [10] 5.67% | [16] 9.02%
inactive: [1] 87.8% | [2] 34.9% | [3] 39.4% | [4] 41% | [5] 39.8% | [6] 27.1% | [7] 52.9% | [8] 72.3% | [9] 62% | [11] 71.7% | [12] 66.7% | [13] 78.8% | [14] 67.7% | [15] 10.8% | [17] 49.7% | [18] 83.5% | [19] 76.1%

CCCCCCNC(=O)Oc1ccc(/C(=C(/CC)Cc2ccccc2)c2ccc(OCCN(CC)CC)cc2)cc1
active: [10] -27.3%
inactive: [1] 99.8% | [2] 81% | [3] 73.5% | [4] 58% | [5] 93.1% | [6] 89.4% | [7] 91% | [8] 45.4% | [9] 35.2% | [11] 26.8% | [12] 61.4% | [13] 83.2% | [14] 66.4% | [15] 89% | [16] 76.6% | [17] 72.4% | [18] 69.7% | [19] 70.6%

CC(C)NC(=O)N1C(=O)CCC1NNC(=O)c1ccc([N+](=O)[O-])cc1 (configuration not stated)
inactive: [1] 93.1% | [2] 110% | [3] 102% | [4] 92% | [5] 101% | [6] 106% | [7] 100% | [8] 104% | [9] 98.7% | [10] 94.9% | [11] 110% | [12] 111% | [13] 103% | [14] 97.9% | [15] 113% | [16] 104% | [17] 105% | [18] 117% | [19] 95%

Fc1ccc2nc3c(cc2c1)CSc1nnc(-c2ccc[nH]c2=S)n1N3
inactive: [1] 98.3% | [2] 94.2% | [3] 98.2% | [4] 82% | [5] 110% | [6] 94% | [7] 83.8% | [8] 98.9% | [9] 101% | [10] 90.4% | [11] 95.5% | [12] 105% | [13] 95.4% | [14] 91.5% | [15] 86.9% | [16] 86.7% | [17] 109% | [18] 96.3% | [19] 103%
